Binding signal data for one sequence are collected here from paper PMC7862700, “An all-to-all approach to the identification of sequence-specific readers for epigenetic DNA modifications on cytosine”.

What all share (experiment): DAPPL (digital affinity profiling via proximity ligation, sequencing); 10 mM Tris-HCl pH 7.5, 50 mM NaCl, 1 mM DTT, 4% glycerol, room temperature, 30 min; GST-TFs on glutathione beads, 16-mer random dsDNA library, 0.1% formaldehyde crosslink after washing; high values mean tight binding
For one test, the target named is T1, FEV (Homo sapiens, UniProt Q99581 1-238).
T1 sequence: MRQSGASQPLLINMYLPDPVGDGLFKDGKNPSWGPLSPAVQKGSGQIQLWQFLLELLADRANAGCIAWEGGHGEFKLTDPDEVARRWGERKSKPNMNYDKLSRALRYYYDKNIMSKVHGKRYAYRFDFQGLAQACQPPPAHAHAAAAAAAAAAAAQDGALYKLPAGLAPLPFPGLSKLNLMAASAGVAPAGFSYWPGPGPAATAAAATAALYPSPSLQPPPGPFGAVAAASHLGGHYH
The conditions noted are these: protein: recombinant; tags: N-terminal GST; dsDNA, one strand shown. The gist of the method:
(§1)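 Binding signal is each hexamer's read frequency for a factor divided by its frequency in the tag-only sample. The factors were GST-fused human transcription factors from yeast, captured on glutathione beads, DNA-barcoded and pooled with that sample. Pools were incubated with 200 nmole of a random double-stranded 16-mer DNA library in Tris/NaCl/DTT/glycerol buffer at room temperature for 30 min, then washed, crosslinked with 0.1% formaldehyde, proximity-ligated with BsaI/T4 ligase (1 h, 37 °C), PCR-amplified and sequenced on an Illumina NextSeq500.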

The next test deals with ETV5 (Homo sapiens, UniProt P41161 1-510). The conditions noted are these: protein: recombinant; tags: N-terminal GST; dsDNA, one strand shown. The method, boiled down: as §1
Chain of ETV5 (P41161 whole entry): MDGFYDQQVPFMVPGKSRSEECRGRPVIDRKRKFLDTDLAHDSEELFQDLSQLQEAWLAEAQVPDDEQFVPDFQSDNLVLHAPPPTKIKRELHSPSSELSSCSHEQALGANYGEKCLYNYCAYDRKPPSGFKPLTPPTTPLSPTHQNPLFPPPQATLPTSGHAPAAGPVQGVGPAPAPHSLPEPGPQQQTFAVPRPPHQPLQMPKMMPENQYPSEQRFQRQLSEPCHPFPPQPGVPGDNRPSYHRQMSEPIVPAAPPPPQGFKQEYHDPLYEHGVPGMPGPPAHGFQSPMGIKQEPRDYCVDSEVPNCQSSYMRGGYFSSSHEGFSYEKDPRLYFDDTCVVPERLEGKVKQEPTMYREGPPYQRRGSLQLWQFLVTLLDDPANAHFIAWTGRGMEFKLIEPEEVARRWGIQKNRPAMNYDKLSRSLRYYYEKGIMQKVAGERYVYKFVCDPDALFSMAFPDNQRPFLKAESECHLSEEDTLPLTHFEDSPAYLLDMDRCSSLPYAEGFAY
In a further test the target is HSF1 (Homo sapiens, UniProt Q00613 1-529). Conditions: protein: recombinant; tags: N-terminal GST; chain copies: 3; dsDNA, one strand shown. The gist of the method: as §1
Chain of HSF1 (Q00613 whole entry): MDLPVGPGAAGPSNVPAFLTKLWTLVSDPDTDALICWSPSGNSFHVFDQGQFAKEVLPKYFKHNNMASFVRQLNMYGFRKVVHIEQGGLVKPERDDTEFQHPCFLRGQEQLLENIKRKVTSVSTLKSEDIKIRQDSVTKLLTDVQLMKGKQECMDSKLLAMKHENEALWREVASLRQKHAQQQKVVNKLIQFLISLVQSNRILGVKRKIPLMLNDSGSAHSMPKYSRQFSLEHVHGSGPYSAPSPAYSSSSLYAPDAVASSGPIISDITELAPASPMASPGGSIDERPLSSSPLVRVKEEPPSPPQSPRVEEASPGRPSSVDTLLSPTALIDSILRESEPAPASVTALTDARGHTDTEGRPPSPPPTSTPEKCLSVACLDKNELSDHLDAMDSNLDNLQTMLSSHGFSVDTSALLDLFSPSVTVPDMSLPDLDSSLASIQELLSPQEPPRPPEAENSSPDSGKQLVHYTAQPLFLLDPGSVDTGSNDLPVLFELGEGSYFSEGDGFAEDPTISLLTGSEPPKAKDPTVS
The next test addresses T2, SPIC (Homo sapiens, UniProt Q8N5J4 1-248).
T2 sequence: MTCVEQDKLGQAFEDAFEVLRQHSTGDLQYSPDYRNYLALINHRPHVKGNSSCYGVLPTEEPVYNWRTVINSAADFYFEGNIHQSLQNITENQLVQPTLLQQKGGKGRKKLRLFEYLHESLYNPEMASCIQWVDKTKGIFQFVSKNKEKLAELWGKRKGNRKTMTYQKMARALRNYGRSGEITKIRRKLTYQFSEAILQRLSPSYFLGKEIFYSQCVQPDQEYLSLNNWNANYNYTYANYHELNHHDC
The conditions noted are these: protein: recombinant; tags: N-terminal GST; dsDNA, one strand shown. The gist of the method:
as §1

Another test addresses ELF4 (Homo sapiens, UniProt Q99607 1-663). Conditions: protein: recombinant; tags: N-terminal GST; dsDNA, one strand shown. The method, boiled down: as §1
Another test addresses T3, ELK4 (Homo sapiens, UniProt P28324-2 1-405).
T3 sequence: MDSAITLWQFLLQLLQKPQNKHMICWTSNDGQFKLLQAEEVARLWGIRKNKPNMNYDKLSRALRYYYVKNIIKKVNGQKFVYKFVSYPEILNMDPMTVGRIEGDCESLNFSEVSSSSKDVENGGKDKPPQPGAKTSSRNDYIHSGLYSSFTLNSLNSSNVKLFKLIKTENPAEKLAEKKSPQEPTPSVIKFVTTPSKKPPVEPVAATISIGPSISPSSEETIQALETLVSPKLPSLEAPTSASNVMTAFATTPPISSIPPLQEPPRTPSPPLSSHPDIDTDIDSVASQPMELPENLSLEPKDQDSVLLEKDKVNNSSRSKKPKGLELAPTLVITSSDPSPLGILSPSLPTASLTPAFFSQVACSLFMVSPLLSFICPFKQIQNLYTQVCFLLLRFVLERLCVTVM
The conditions noted are these: protein: recombinant; tags: N-terminal GST; dsDNA, one strand shown. The method, boiled down: as §1

A further test addresses T4, ETV2 (Homo sapiens, UniProt O00321 1-342).
T4 sequence: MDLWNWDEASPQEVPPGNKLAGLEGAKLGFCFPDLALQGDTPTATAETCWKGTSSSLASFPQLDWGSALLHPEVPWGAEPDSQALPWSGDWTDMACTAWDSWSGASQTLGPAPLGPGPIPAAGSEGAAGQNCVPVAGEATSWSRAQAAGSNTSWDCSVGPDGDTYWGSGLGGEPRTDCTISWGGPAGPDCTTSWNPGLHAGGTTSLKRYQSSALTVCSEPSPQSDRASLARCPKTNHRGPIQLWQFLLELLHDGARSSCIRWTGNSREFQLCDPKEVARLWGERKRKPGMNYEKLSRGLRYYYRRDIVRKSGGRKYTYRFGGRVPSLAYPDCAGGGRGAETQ
Conditions: protein: recombinant; tags: N-terminal GST; dsDNA, one strand shown. The gist of the method:
as §1

The next test addresses T5, ELF3 (Homo sapiens, UniProt P78545 1-371).
T5 sequence: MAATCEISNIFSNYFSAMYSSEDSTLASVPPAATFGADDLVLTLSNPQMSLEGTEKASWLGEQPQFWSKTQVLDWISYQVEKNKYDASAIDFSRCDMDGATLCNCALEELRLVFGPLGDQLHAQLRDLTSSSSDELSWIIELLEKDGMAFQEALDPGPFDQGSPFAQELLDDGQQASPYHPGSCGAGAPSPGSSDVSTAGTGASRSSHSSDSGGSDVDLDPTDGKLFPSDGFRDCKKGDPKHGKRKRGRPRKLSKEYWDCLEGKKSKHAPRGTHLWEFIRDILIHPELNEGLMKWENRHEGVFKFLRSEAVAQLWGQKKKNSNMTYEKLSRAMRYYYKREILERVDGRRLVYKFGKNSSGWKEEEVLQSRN
The conditions noted are these: protein: recombinant; tags: N-terminal GST; dsDNA, one strand shown. The method, boiled down: as §1

Another test has as its target CRX (Homo sapiens, UniProt O43186 1-299). The conditions noted are these: protein: recombinant; tags: N-terminal GST; dsDNA, one strand shown. The method, boiled down:
as §1

For another test, the target named is ETV1 (Homo sapiens, UniProt P50549 1-477). The conditions noted are these: protein: recombinant; tags: N-terminal GST; dsDNA, one strand shown. The method, boiled down: as §1
Chain of ETV1 (P50549 whole entry): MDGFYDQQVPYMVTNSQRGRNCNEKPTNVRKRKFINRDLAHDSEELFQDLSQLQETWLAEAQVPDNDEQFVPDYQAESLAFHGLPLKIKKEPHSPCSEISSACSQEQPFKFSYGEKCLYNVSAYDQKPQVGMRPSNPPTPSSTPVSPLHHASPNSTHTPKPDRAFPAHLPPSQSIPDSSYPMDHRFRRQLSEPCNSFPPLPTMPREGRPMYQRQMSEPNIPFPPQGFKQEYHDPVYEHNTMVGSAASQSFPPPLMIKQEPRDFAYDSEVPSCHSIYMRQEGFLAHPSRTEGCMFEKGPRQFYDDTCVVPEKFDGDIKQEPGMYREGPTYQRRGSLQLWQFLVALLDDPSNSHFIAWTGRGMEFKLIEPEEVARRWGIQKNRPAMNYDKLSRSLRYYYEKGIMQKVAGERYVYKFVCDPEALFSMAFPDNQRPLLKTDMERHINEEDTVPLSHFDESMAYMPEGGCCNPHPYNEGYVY
The next test concerns the target T6, ERF (Homo sapiens, UniProt P50548 1-548).
T6 sequence: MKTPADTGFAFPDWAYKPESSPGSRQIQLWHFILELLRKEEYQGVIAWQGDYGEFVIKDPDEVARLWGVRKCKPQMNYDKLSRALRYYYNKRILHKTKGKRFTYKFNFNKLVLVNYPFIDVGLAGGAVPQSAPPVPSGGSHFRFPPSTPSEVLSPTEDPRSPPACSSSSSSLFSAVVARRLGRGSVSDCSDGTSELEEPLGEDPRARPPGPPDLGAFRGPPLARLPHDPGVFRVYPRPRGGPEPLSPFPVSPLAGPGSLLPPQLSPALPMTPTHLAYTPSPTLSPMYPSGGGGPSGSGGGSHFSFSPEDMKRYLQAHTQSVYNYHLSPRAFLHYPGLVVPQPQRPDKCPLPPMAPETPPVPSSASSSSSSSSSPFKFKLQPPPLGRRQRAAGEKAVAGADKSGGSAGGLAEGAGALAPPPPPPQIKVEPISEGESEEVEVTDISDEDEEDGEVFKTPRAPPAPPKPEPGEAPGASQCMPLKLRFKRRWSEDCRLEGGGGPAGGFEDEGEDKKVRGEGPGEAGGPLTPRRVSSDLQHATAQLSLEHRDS
The conditions noted are these: protein: recombinant; tags: N-terminal GST; dsDNA, one strand shown. The method, boiled down:
as §1

A further test addresses T7, ETV3L (Homo sapiens, UniProt Q6ZN32 1-361).
T7 sequence: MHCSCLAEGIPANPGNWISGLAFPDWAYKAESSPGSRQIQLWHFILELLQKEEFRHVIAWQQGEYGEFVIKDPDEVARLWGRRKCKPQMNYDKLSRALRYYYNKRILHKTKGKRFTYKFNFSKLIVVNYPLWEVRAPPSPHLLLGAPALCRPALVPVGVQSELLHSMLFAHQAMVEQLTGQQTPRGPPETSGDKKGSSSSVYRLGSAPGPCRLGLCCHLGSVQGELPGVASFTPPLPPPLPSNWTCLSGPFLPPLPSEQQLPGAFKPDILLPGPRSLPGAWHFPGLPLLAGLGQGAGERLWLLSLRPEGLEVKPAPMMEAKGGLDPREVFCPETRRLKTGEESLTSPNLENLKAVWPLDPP
The conditions noted are these: protein: recombinant; tags: N-terminal GST; dsDNA, one strand shown. The method, boiled down: as §1

The next test has as its target T8, ETS2 (Homo sapiens, UniProt P15036 1-469).
T8 sequence: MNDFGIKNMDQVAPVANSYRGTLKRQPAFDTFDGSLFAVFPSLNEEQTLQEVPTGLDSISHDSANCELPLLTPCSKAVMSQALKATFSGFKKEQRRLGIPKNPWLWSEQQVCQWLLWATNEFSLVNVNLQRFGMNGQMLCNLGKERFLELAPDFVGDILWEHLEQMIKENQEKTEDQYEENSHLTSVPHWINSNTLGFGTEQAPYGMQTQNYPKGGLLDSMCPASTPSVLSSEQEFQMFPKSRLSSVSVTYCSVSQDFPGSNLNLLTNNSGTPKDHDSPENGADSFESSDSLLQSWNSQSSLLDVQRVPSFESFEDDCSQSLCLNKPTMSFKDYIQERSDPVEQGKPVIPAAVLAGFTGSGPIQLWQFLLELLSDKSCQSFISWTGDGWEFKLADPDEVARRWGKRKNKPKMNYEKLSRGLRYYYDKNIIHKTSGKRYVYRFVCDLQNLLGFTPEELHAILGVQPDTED
Conditions: protein: recombinant; tags: N-terminal GST; dsDNA, one strand shown. The gist of the method:
as §1

In another test the target is T9, SPDEF (Homo sapiens, UniProt O95238 1-335).
T9 sequence: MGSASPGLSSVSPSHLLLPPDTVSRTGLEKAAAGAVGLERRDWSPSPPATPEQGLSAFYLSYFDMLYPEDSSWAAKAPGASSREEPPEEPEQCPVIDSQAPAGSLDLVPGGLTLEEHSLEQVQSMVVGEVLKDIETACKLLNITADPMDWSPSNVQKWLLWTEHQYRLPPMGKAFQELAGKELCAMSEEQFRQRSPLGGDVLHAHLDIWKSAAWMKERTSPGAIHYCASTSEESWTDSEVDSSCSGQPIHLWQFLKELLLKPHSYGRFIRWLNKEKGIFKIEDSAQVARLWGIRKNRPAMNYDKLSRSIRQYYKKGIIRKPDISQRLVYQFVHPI
The conditions noted are these: protein: recombinant; tags: N-terminal GST; dsDNA, one strand shown. The gist of the method:
as §1

Another test concerns the target T10, ETV7 (Homo sapiens, UniProt Q9Y603 1-341).
T10 sequence: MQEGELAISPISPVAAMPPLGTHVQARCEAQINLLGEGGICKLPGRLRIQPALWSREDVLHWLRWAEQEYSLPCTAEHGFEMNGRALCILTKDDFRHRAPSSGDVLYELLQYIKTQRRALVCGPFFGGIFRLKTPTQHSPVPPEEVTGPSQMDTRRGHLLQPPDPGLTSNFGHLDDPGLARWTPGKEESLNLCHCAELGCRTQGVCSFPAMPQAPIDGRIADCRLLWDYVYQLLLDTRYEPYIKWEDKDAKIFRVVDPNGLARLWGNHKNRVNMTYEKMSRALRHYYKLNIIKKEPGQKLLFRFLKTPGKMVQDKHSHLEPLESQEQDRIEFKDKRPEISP
Conditions: protein: recombinant; tags: N-terminal GST; dsDNA, one strand shown. The method, boiled down: as §1

Another test has as its target T11, ELF5 (Homo sapiens, UniProt Q9UKW6-2 1-255).
T11 sequence: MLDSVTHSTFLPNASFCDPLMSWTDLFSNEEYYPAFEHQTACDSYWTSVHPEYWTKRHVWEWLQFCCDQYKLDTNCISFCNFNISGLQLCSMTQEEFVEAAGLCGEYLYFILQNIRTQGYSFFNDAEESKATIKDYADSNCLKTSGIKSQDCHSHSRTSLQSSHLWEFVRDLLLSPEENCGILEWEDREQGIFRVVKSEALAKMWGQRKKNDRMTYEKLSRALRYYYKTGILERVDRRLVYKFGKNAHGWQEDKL
Conditions: protein: recombinant; tags: N-terminal GST; dsDNA, one strand shown. The method, boiled down: as §1

A further test concerns the target T12, ETV3 (Homo sapiens, UniProt P41162-2 1-143).
T12 sequence: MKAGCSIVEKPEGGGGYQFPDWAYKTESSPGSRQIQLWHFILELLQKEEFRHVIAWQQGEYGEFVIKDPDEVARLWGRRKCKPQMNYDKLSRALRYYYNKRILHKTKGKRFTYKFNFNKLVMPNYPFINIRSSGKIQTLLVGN
The conditions noted are these: protein: recombinant; tags: N-terminal GST; dsDNA, one strand shown. The method, boiled down: as §1

A further test concerns the target ETV6 (Homo sapiens, UniProt P41212 1-452). Conditions: protein: recombinant; tags: N-terminal GST; dsDNA, one strand shown. The method, boiled down:
as §1

Chain of ELF4 (Q99607 whole entry): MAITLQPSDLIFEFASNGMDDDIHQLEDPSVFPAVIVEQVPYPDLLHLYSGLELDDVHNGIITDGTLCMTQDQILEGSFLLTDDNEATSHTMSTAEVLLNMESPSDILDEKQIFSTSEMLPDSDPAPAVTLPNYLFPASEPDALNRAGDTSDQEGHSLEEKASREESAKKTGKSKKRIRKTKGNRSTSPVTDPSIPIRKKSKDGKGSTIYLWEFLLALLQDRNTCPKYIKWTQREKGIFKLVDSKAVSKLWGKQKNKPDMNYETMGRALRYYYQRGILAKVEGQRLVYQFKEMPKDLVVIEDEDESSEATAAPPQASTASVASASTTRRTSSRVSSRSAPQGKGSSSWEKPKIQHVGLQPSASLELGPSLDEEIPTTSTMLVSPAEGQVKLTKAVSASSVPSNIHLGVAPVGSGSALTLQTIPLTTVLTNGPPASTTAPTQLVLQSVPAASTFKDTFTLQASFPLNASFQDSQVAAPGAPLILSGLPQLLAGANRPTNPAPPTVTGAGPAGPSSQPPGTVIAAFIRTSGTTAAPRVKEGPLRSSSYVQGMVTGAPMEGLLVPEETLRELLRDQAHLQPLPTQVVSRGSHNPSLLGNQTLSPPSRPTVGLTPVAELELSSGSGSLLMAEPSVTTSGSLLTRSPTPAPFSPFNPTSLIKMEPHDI
Chain of ETV6 (P41212 whole entry): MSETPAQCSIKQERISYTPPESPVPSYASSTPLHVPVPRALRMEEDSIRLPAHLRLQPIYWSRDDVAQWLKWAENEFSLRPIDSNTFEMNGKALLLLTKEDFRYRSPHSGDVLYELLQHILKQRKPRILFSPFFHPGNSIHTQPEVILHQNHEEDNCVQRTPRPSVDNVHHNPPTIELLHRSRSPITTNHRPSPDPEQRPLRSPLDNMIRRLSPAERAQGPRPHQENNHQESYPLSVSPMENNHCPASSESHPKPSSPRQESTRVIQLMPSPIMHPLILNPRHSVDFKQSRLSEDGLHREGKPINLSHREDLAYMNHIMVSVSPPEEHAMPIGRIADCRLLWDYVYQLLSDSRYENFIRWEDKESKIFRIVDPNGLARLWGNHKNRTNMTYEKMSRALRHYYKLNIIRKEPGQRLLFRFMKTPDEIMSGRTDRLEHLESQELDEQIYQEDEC
Chain of CRX (O43186 whole entry): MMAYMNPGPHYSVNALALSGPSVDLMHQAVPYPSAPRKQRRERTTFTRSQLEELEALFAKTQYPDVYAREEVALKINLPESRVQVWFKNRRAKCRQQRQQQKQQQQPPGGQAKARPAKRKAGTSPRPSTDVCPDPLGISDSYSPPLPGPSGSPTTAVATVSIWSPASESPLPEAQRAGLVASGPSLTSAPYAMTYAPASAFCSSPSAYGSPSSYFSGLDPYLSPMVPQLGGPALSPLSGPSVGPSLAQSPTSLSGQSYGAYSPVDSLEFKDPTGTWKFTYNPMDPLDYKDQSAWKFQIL

For CTCGAT, the binding signal with FEV was 1.29 fold enrichment (6-mer frequency, TF over GST control); in the test with ETV5, 1.3 fold enrichment (6-mer frequency, TF over GST control); with HSF1 it was 2.06 fold enrichment (6-mer frequency, TF over GST control); in the test with SPIC, 1.46 fold enrichment (6-mer frequency, TF over GST control); with ELF4, 1.43 fold enrichment (6-mer frequency, TF over GST control); with ELK4, 1.59 fold enrichment (6-mer frequency, TF over GST control). Also, the binding signal is 1.25 fold enrichment (6-mer frequency, TF over GST control) in the test with ETV2; 1.09 fold enrichment (6-mer frequency, TF over GST control) with ELF3; 1.48 fold enrichment (6-mer frequency, TF over GST control) with CRX; 1.27 fold enrichment (6-mer frequency, TF over GST control) with ETV1; 1.37 fold enrichment (6-mer frequency, TF over GST control) with ERF; 1.44 fold enrichment (6-mer frequency, TF over GST control) with ETV3L. Also, the binding signal in the test with ETS2 was 1.36 fold enrichment (6-mer frequency, TF over GST control); with SPDEF, 1.22 fold enrichment (6-mer frequency, TF over GST control); with ETV7 it was 1.31 fold enrichment (6-mer frequency, TF over GST control); with ELF5, 1.22 fold enrichment (6-mer frequency, TF over GST control); in the test with ETV3, 1.36 fold enrichment (6-mer frequency, TF over GST control); with ETV6, 1.3 fold enrichment (6-mer frequency, TF over GST control).
